# Most compounds without a hit are left out; they make up all but 4% or so of the library.
# Cl transport mod – modulators of human KCC2 chloride dependent transport; actives 2.2% (n = 190,000); KCC2 cells, thallium flux FluoZin-2 fluorescence; AID 1456; B-score of Tl+ flux slope (higher = more flux/activation; lower = inhibition) at 10 µM; Q9H2X9;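 active = thallium flux slope and its plate-corrected score both differing from the plate sample mean at a set confidence after two filtering rounds, in either direction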;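 note: slope of fluorescence scaled to starting intensity during 10 to 20 s after thallium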
# ROMK mod – human ROMK K+ channel modulation, primary screen; actives 2% (n = 130,000); Tet-inducible ROMK, thallium flux fluorescence; actives lie on both sides; B-score at 10 µM;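 active = signal ratio slope over the read window, or its plate-corrected B-score, at least 3 SD from the plate mean, either direction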;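 note: B-score of the F/F0 ratio slope over 7 to 12 s after thallium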
# Arbovirus inh – antivirals against arbovirus infection; arbovirus infection cell-based antiviral screen; inhibition, % at 10 µM; actives 0.37% (n = 200,000); AID 1251; in the data active = inhibition above about 30%
# HSV augment – HSV replication enhancement; HSV replication augmentation in cells, fold increase; actives 0.005% (n = 220,000); maximum fold increase; in the data active = maximum fold increase above about 1.5; inconclusive = no clear call, values can overlap the other calls; tested in PC3 cells
# Measles CPE – protection of cells from measles virus; Measles virus-infected cells, CPE protection, absorbance; protection (pct of control), % at 4 µM; actives 1.5% (n = 140,000); AID 841; in the data active = protection mostly above about 24%, no sharp cut-off; inactive = mostly below about 26%
# The depositor's hits bear a star; i = inactive; u = inconclusive; x = no result given.
SMILES,Cl transport mod,ROMK mod,Arbovirus inh,HSV augment,Measles CPE
C=CCn1c(SC(C)C(N)=O)nc2sc(CC)cc2c1=O (centres undefined),0.476,-1.61,32.1*,i,x
COc1ccc(C(=O)Cc2ccc(OC)c(OC)c2)c(OC)c1,-1.64,-1.19,-2.4,i,60.9*
CC(=O)Nc1ccc(NC(=O)c2cc(C)nn2-c2ccccc2)cc1,0.00167,x,8.3,i,52.9*
CC(C)CC(NS(=O)(=O)c1ccccc1)C(=O)O (centres undefined),x,0.632,-1.4,i,9.2
O=C(c1cc2ccccc2oc1=O)N(Cc1ccco1)C1CCS(=O)(=O)C1 (centres undefined),-4.69*,-0.624,4.9,i,9.1
S=C(NNc1ccc2ccccc2c1)NC1CCCCC1,0,x,-33.2,i,x
COc1cccc(OCCNc2cc(N3CCOCC3)ccc2[N+](=O)[O-])c1,-0.266,-0.821,-1.7,i,11.4
Cc1ccc(SCC(=O)c2c(C)[nH]c3ccccc23)cc1,0.773,0.479,0.1,i,40.6*
CN(C(=O)CSc1nc2ccc([N+](=O)[O-])cc2s1)C1CCS(=O)(=O)C1 (centres undefined),1.15,x,x,i,x
CC1(c2nnc(-c3ccc(Cl)cc3)o2)CC(c2cccnc2)=NO1 (centres undefined),x,x,x,i,x
Cc1ccc(N2CC(C(=O)OCc3ccccc3)CC2=O)cc1 (centres undefined),-4.26*,-0.962,1.1,i,7.3
Cc1ccc(-n2[nH]c(C)c(C=Nc3ccc(S(=O)(=O)Nc4nccs4)cc3)c2=O)cc1,-0.49,x,-10.0,i,13.9
COc1ccc(C(C(=O)NCc2ccccc2)N(Cc2ccco2)C(=O)c2cnccn2)cc1 (centres undefined),-0.342,x,8.6,i,x
COc1ccc(CN(C(=O)CSc2nnc(-c3ccc(F)cc3)o2)c2ccc(F)cc2)cc1,-1.2,x,30.6*,i,15.4
O=C(O)C1=C[C@@H](c2csc3ccccc23)C[C@@H](OCc2ccc(CO)cc2)O1,-3.12*,x,2.1,i,x
COc1ccc(CC(=O)OCC(=O)NCc2ccccc2Cl)cc1OC,-1.54,0.786,-3.1,i,x
Cc1cccc(-c2noc(CN(C(=O)c3ccc4c(c3)OCO4)C(C)C)n2)c1,x,-0.493,-14.7,i,46.0*
CCNC(=S)N1CCc2ccccc2C1,-0.311,-0.589,-2.5,i,x
O=C(O)c1ccc2[nH]c3c(c2c1)CSCC3,0.702,x,30.8*,i,18.1
COc1ccc(CCn2c(-c3ccccc3)nc3c(c(=O)c4ccccc4n3C)c2=O)cc1,-0.528,0.893,-9.8,i,14.6
CCC(=O)N1c2ccc(C)cc2C2=NNC(=S)NC21O (centres undefined),5.36*,0.101,-3.7,i,16.5
O=C(O)c1ccc(N2CCS(=O)(=O)CC2)cc1,0.269,0.108,4.5,i,x
Nc1ccc(N2CCCCC2)c(Cl)c1,0.335,0.183,-3.3,i,x
COc1ccc2nc(N3C(=O)/C(=C/c4ccc(Cl)cc4)NC3=S)sc2c1,53.5*,x,-13.2,i,21.3
COCC[N+]1(C)CCCCC1,x,x,4.7,i,x
SMILES,Cl transport mod,ROMK mod,Arbovirus inh,HSV augment,Measles CPE
O=C(NNc1nc2c(F)cccc2s1)c1ccc(F)cc1,-0.135,0.0912,19.9,i,x
CC1(C)CC(CC(=O)Nc2ccc([N+](=O)[O-])cc2)C(=O)O1 (centres undefined),1.31,x,5.2,i,35.0*
CCn1nc([N+](=O)[O-])c(C(C#N)c2nc3cc(C(F)(F)F)ccc3s2)c(Cl)c1=O (centres undefined),-5.68*,-4.99*,-43.9,i,22.3
O=C(O)CCC(=O)NNC(=O)c1cccc(Br)c1,-0.0222,0.349,0.2,i,59.1*
N#CC1=C(SCC(=O)Nc2ccccc2)NC(=O)CC1c1ccc(O)cc1 (centres undefined),0.0322,x,42.2*,i,5.7
O=C(COc1ccc(C(F)(F)F)cc1[N+](=O)[O-])Nc1cccc(C(F)(F)F)c1,-0.0246,1.55,-5.5,i,50.1*
Cn1nnc2cc(C(=O)N3CCN(c4ccccc4)CC3)ccc21,0.14,0.446,6.5,i,43.1*
Cc1ccc(C(=O)NNC(=S)NC(=O)COc2ccccc2)cc1,94.8*,6.61*,-26.7,i,15.1
CS(=O)(=O)c1ccccc1C(=O)Nc1nc2ccccc2[nH]1,-0.00721,x,x,i,x
c1ccc(CSc2nnc(-c3cccnc3)o2)cc1,-0.0571,x,-15.8,i,4.1
Cn1c(=O)[nH]c(=O)c2c1nc(N/N=C/c1ccncc1)n2Cc1ccc(Cl)cc1,0.466,-0.309,x,i,x
C=CCn1c(SCC(=O)c2cc(C)n(CCOC)c2C)nc2sc(C)c(C)c2c1=O,x,-0.438,-3.4,i,41.7*
NC(=O)c1c(NC(=O)Cc2cccs2)sc2c1CCC2,-0.726,x,-7.7,i,44.9*
O=C(CSc1nc(O)cc(=O)[nH]1)N1CCCc2ccccc21,0.123,x,-2.6,i,47.6*
Oc1ccc(Br)cc1-c1cc(-c2ccc(Cl)cc2)n[nH]1,-1,0.122,73.5*,i,12.1
O=c1cc(-c2ccc(O)cc2)oc2ccccc12,-1.42,0.981,-6.4,i,x
Cc1nc(SC2CCOC2=O)c2c(C)c(C)sc2n1 (centres undefined),7.08*,x,11.5,i,9.3
COc1ccc(Nc2nnc(SCC(=O)/C=C3/N(C)c4ccccc4C3(C)C)s2)cc1,-3.49,-0.494,23.7,i,22.9
O=C(COC(=O)c1cc(Br)ccc1O)Nc1cc(S(=O)(=O)N2CCCC2)ccc1Cl,0.593,-0.577,6.1,i,x
O=[N+]([O-])c1cccc(/C=N\N=C2c3ccccc3-c3ccccc32)c1O,0.429,0.786,39.8*,i,20.1
S=c1nc(C2CCCCC2)[nH]c2ccccc12,86.1*,3.07*,-1.3,i,x
O=[N+]([O-])c1cccc(N/N=C/c2cccc(O)c2O)c1,-0.853,0.183,-22.9,i,x
C[C@]12C=CC(=O)C=C1CCC1C3CC[C@](O)(C(=O)CO)[C@@]3(C)CC3OC312 (some centres undefined),0.638,-0.595,13.8,i,41.8*
CSC1=NC2(CC(c3ccccc3)Oc3cc(O)ccc32)CC(C)(C)N1 (centres undefined),-0.657,-3.98*,-35.8,x,10.6
CCOC(=O)Cn1c2ccccc2c2nc3ccccc3nc21,x,-0.447,-3.6,i,46.5*
SMILES,Cl transport mod,ROMK mod,Arbovirus inh,HSV augment,Measles CPE
COc1ccc(-c2csc(NCCc3nc4cc(Cl)c(Cl)cc4n3CCCO)n2)cc1,x,x,x,i,x
CC1(C)Cc2nc(N3CCCC3)c(C#N)cc2CO1,-0.755,-0.69,15.9,i,x
CCc1ccc(C(=O)COC(=O)C(Cc2ccccc2)NC(=O)c2ccc(Cl)cc2)cc1 (centres undefined),-0.213,-0.0696,-1.9,i,45.0*
Cc1ccccc1OCC1CNC(=O)O1 (centres undefined),x,x,-3.0,i,x
O=C(O)c1cccc2c1C(=O)N(Cc1ccncc1)C2,1.35,x,8.6,i,72.0*
CC(=O)c1sc2nc(-c3ccco3)ccc2c1N,-2.74,x,x,i,x
COc1cccc(CN(C)C(=O)c2cccc(OC3CCN(C4CCCC4)CC3)c2)c1,0.0449,-0.689,-7.9,i,x
COc1cnc(SC)nc1Nc1ccc(C#N)cc1,-0.127,x,x,i,x

# Source: PubChem
